Sampled rows, rich in hits. Any-hit rate of the full collection: about 1.2%.
RXFP1 antagonist – RXFP1 (human) relaxin receptor antagonism; Q9HBX9; HEK293-RXFP1, relaxin-stimulated cAMP HTRF, 30 min; hits give low values; activity change, negative = inhibition, % at 57.5 µM; 0.59% of 350,000 active; AID 1259400;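 active means activity change of -60% or lower, but not beyond a set lower limit; inconclusive means change between -60% and -40%, or beyond the set limit; inactive means change above -40%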
Target sequence (Q9HBX9 whole entry, looked up): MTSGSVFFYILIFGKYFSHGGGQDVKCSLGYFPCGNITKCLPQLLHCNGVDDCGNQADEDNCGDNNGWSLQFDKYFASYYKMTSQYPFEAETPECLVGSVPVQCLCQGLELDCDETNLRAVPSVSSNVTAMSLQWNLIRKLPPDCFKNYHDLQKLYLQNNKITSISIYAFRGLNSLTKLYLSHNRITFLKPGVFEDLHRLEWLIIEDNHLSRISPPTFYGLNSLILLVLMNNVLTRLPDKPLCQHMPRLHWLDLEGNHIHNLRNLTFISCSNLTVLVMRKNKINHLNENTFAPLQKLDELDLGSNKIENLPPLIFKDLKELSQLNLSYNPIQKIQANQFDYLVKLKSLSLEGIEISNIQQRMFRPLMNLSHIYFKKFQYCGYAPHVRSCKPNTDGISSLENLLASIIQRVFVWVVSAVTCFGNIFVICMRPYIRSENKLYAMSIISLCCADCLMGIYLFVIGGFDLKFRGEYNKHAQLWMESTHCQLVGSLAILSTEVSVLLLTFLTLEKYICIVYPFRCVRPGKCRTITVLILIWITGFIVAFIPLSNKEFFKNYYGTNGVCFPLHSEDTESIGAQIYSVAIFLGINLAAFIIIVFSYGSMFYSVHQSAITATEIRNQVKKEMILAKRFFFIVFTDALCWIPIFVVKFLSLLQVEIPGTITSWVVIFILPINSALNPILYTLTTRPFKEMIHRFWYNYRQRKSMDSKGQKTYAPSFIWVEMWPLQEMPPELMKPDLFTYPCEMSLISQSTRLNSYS
gsp agonist – gsp mutant agonism; AID 624287; Potency, µM (titrated, usually from 76.9 µM), usual class: activators; gsp mutant cells, cAMP HTRF, 30 min; 0.13% of 340,000 active; active means well fitted activation curve with a large enough effect; inconclusive means small, poorly fitted or top-dose-only effect, or another doubt; inactive means no such curve, though single readings can be large or run the other way; cell line not stated here;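 further: phosphodiesterase inhibitor Ro 20-1724 added with compounds to block cAMP breakdown; nearly all actives have a fitted effect of over 60% in size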
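Cells stably selected in G418 were plated at 2000/well, grown 16-24 hr, then given compounds in DMSO with the PDE inhibitor […] (300 uM solution added) for 30 min at 37C; cAMP was read by HTRF.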
pAkt inh – Akt phosphorylation inhibition; Neuro2A IGF-stimulated pAkt S473 HTRF, 20 min; hits give low values; activity change, % for hits at 50 µM; 0.32% of 360,000 active; AID 651550; in the data active means activity change below about -80%; inconclusive means mostly about -51% to -80%
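Neuro2A cells in DMEM with 0.5% FBS, overnight at 37 deg C, given compound at single 50 µM final, then IGF (6 nM final) for 20 min at 37 deg C. Lysed; phospho-Akt Ser473 by HTRF after 24 h, 665/615 ratio.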
gsp antagonist – antagonizes gsp, the McCune-Albright syndrome mutation | Potency, µM (series often up to 76.9 µM), usual class: inhibitors | 0.4% of 340,000 active | AID 624288 | gsp-mutant cells, cAMP HTRF, 30 min; calls by dose curve; cell line not stated here;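 further: intracellular cAMP measured with PDE inhibitor Ro 20-1724 present during compound exposure; nearly all actives have a fitted effect of over 65% in size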
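Cells, 2000/well, grown 16–24 h in DMEM 10% FBS with 0.5 mg/ml G418, then compounds plus […] (300 uM addition stock), 30 min at 37C. cAMP read by HTRF (cAMP-d2 and anti-cAMP antibody-K in lysis buffer) after 30 min RT.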
RXFP1 agonist – agonists of human relaxin receptor RXFP1; Q9HBX9; HEK293T-RXFP1 cAMP TR-FRET, 30 min; response scale: percent of porcine relaxin response, buffer zero; Potency, µM (doses to about 57.5 µM), actives largely listed as activators; 0.3% of 370,000 active; AID 2676; active means well fitted activation curve with a large enough effect; inconclusive means small, poorly fitted or top-dose-only effect; further: nearly all actives have a fitted effect of over 60% in size
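HEK293T cells stably expressing RXFP1 were pretreated with the PDE4 inhibitor Ro 20174, exposed to compounds for 30 min at 37C, lysed, and cAMP was read by TR-FRET. Data normalized to buffer (basal) and 29 nM porcine relaxin (100%).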
Of the large screens only hits and unclear results are named; the others gave an inactive call.

Cc1ccc(N2CC(NC(=O)/C=C\c3ccc4c(c3)OCO4)CC2=O)cc1C (stereo unspecified)	none (no result: gsp agonist, pAkt inh, gsp antagonist)
CSc1cc(/C=N/O)c(SC)s1	pAkt inh -116%
CCSc1nnc(-c2ccccc2SC)o1	gsp agonist inconclusive, RXFP1 agonist 22µM
CCOc1ccc(C2C(C#N)=C(N)SC(N)=C2C#N)c(OCC)c1	gsp agonist inconclusive, pAkt inh -85%, RXFP1 agonist inconclusive
CCCn1c(=O)[nH]c2ccccc21	none (no result: pAkt inh)
O=C1CC2(CCCC2)CC(=O)N1	none (no result: gsp agonist, pAkt inh, gsp antagonist, RXFP1 agonist)
Cc1ccc(S(=O)(=O)N/N=C/c2cc(Br)c(C)o2)cc1	pAkt inh -95%
S=c1nc(SCc2ccccc2)[nH]c2ccccc12	RXFP1 agonist 28µM
CN1/C(=C\C(=O)c2cccs2)Sc2ccccc21	pAkt inh -104%
CSc1sc(C)cc1C=O	none
O=S(=O)(c1cccc(F)c1)N1CCC(Oc2ccc(-n3cnnn3)cc2)CC1	none (no result: gsp agonist, pAkt inh, gsp antagonist)
CC(C)CN1C(=O)c2ccc(C(=O)Nc3ccccn3)cc2C1=O	none
CCOC(=O)c1nnn(-c2nonc2N)c1-c1ccc(OC)cc1	pAkt inh -110%
Cc1cc(C)c(NC(=O)C2CCN(C(=O)N3CCOc4ccccc43)CC2)c(C)c1	none (no result: gsp agonist, pAkt inh, gsp antagonist)
CN(C)c1ccc(C(C#N)c2ccccc2)nn1 (stereo unspecified)	RXFP1 antagonist -69
CC(C)C(NC(=O)OC(C)(C)C)C(=O)N1CCCC1C(=O)NC(Cc1ccccc1)C(N)=O (stereo unspecified)	pAkt inh -112%
CCN(CC)c1ccc(-c2nc(-c3ccccc3C)no2)cc1[N+](=O)[O-]	none (no result: RXFP1 antagonist, gsp agonist, pAkt inh, gsp antagonist)
O=C(CCS(=O)(=O)c1ccccc1)Nc1nc2cc3c(cc2s1)OCO3	gsp antagonist 50µM
O=C(COc1ccccc1F)Nc1ccc2nc(SCC(=O)N3CCOCC3)sc2c1	RXFP1 antagonist inconclusive (no result: gsp agonist, pAkt inh, gsp antagonist)
COc1ccccc1NC(=O)Cn1c(=O)n(Cc2ccccc2)c(=O)c2c1c1cc(C)ccc1n2C	none (no result: RXFP1 antagonist, gsp agonist, pAkt inh, gsp antagonist)
Cc1ccc(-n2[nH]c(C)c(/C=N/Nc3ccc([N+](=O)[O-])cc3[N+](=O)[O-])c2=O)cc1	RXFP1 antagonist -74, gsp agonist inconclusive, gsp antagonist 32µM
CNC(=O)c1cc(Nc2nnc(-c3ccc(O)cc3)c3ccccc23)ccc1OC	none
O=C(Cn1cnc2c(nnn2-c2ccc(F)cc2)c1=O)NCC1CCCO1 (stereo unspecified)	gsp agonist 10µM, RXFP1 agonist inconclusive
CC(=O)Nc1ccc(NC(=O)[C@@H]2CCCN2S(=O)(=O)c2ccc3c(c2)OCCO3)cc1	none
c1ccc(CSc2nc3ncncc3[nH]2)cc1	gsp agonist inconclusive
CCCCOc1ccc(CNC(=O)c2ccc(NC(=O)N3CCSc4ncccc43)cc2)cc1	none (no result: gsp agonist, pAkt inh, gsp antagonist)
Cn1nc2sc3ccccc3n2c(=O)c1=O	none
CC1(CCc2ccccc2)NC(=O)N(Cc2nnc(-c3ccccc3Br)o2)C1=O (stereo unspecified)	pAkt inh -108%
Cc1cccc(CNC(=O)c2oc3c(c2C)-c2nn(Cc4cccc(Cl)c4)cc2CC3)c1	RXFP1 antagonist inconclusive (no result: gsp agonist, pAkt inh, gsp antagonist)
Cc1ccc2c(C(=O)CN3CCCCC3CCO)c(C)[nH]c2c1 (stereo unspecified)	none
O=[N+]([O-])c1cccc(S(=O)(=O)Nc2ccc(-c3ccc(N4CCCC4)nn3)cc2)c1	RXFP1 antagonist -71
Cc1cc(OCC(C)C)ccc1/C(O)=C1/C(=O)C(=O)N(Cc2cccnc2)C1c1ccncc1 (stereo unspecified)	gsp agonist 5.6µM, RXFP1 agonist inconclusive
ClC(Cl)(c1nnnn1-c1ccccc1)c1nnnn1-c1ccccc1	RXFP1 antagonist -91, gsp antagonist inconclusive
CCOc1ccc(-c2nc(CSCC(=O)N3CCN(c4cccc(OC)c4)CC3)c(C)o2)cc1	gsp agonist inconclusive, gsp antagonist 40µM
Cc1ccc(OCCCSc2nc(-c3ccc(C(C)(C)C)cc3)nc3cc(=O)[nH]n23)cc1C	none (no result: gsp agonist, pAkt inh, gsp antagonist)
COc1ccccc1C(=O)Nc1ccc(C(=O)Nc2ccccc2C(=O)O)cc1	gsp agonist inconclusive, gsp antagonist 35µM
COc1cc2nc(SCC(=O)Nc3ccc(F)cc3)n3nc(CCn4c(C)nc5ccccc54)nc3c2cc1OC	none (no result: RXFP1 antagonist, gsp agonist, pAkt inh, gsp antagonist)
Cc1ccc(OCc2nnc(N)s2)cc1	none
Cc1nnc(-c2ccc(Oc3ccc(Br)cc3)c([N+](=O)[O-])c2)o1	gsp antagonist 50µM
CCOC(=O)c1c(C)[nH]c(-c2csc(N)n2)c1C	none (no result: gsp antagonist)

Compound activity: PubChem BioAssay, National Center for Advancing Translational Sciences (NCATS)
